The structures appear in SMILES notation. Screen size: about 48,000 compounds; about 13,000 (27%) showed an effect of 50% or more. The list shows a part of the results.

The subject of the assay is Wolbachia pipientis. In words: Anti-Wolbachia Cell-Based Screen. The format is functional. Set-up: scale not given: in the data most compounds retested in dose-response had high values. Conditions: 5 µM.
On to `Cc1ncsc1CN1C[C@@H]2COC[C@]2(COc2ccc(C#N)cn2)C1`, for which the “Percent Effect” value is listed as -4.86%. Take `Clc1ccccc1C1CN(CCc2ccncc2)CCO1` (stereo not given): the “Percent Effect” value is 118%.

As for `CC(C)CC(c1nc(-c2cnn(C)c2)no1)N1CCCCC1=O` (stereo not given), the “Percent Effect” value is reported as 17.74%. On to `CCC(C)(C)NC(=O)C[S+]([O-])Cc1csc(C2CCCC2)n1` (stereo not given), for which the “Percent Effect” value is recorded as -6.862%.

As for `CSCC(=O)N1CCCC(n2ccnc2C(C)C)C1` (stereo not given), the “Percent Effect” value was -4.829%. `CCC(NC(=O)Cn1ccc(=O)n(C)c1=O)c1ccccc1OC` (stereo not given): the “Percent Effect” value is 2.411%. Next, `OCCN1CCC(CNCc2cn(-c3ccccc3)nn2)CC1`: 3.58%; `O=C(NCCCN1CCN(c2ncccn2)CC1)NCC1CCCO1` (stereo not given): 8.99%. Regarding `CN(Cc1ccc(Br)s1)Cn1nc(-c2ccccc2)oc1=O`, the “Percent Effect” value was found to be 38.33%.

For `CC(C)CC1(C(=O)NCc2nncn2C2CC2)CCC1`, the “Percent Effect” value was -7.53%.

As for `O=C(CC1CCCC1)N1CC[C@H]2[C@H]1CCN2c1nncs1.O=C(O)C(F)(F)F`, the “Percent Effect” value is reported as 10.49%. In the case of `Cc1ccc(OCCN(C)S(=O)(=O)N2CCOCC2)cc1` it was -11.92%.

Regarding `N#Cc1ccc(N2CCC3(CC2)CC(N2CCOCC2)CO3)cc1.O=C(O)C(F)(F)F` (stereo not given), the “Percent Effect” value is 99.84%. Next, `Cc1cc(CCC2CN(CC3(O)CCCCC3)CCO2)ncn1` (stereo not given): 116.4%; `COc1ccc(F)cc1S(=O)(=O)NCCn1cnc(C)cc1=O`: 77.48%; `COc1ccc2c(c1)CCCN2C(=O)c1cccc(N(C)C)c1`: -8.665%. As for `O=C(O)C(F)(F)F.O=C(O)C(F)(F)F.c1cc2c(cc1CN1CC[C@H]3CO[C@H](CN4CCCC4)[C@H]3C1)OCO2`, the “Percent Effect” value was -12.98%.

With `Cc1oncc1C(=O)NCC(c1ccccc1Cl)N1CCOCC1` (stereo not given), the “Percent Effect” value is on record as 10.8%.

In the case of `O=c1cc(CNCc2ccc3c(c2)OCO3)nc2ccccn12`, the “Percent Effect” value is recorded as 121%. Next, `CC(C)CS(=O)(=O)Nc1ccc2c(c1)OCC(C)(C)C(=O)N2C`: 141.6%; `CN(Cc1ccon1)C(=O)C1CC(=O)N(Cc2cccnc2)C1` (stereo not given): 3.448%.

Regarding `O=C(CC1CCc2ccccc21)NCCSc1cnn[nH]1` (stereo not given), the “Percent Effect” value is given as -1.678%. Next, `COC(=O)c1ccccc1NC(=O)c1nc2ccccc2n(C)c1=O`: 2.974%; `CCC(C)CNCC1(S(C)(=O)=O)CCOCC1` (stereo not given): -24.39%.

`COc1cc(N2CCN(Cc3ccc(C)o3)C(CCO)C2)nc(N)n1` (stereo not given): the “Percent Effect” value is -10.52%.

For `Cc1cc(C[S+]([O-])CC(=O)NCc2cccc(Cl)c2)no1` (stereo not given), the “Percent Effect” value is 98%. Next, `Cc1ccc(C(=O)N2CCSCC2)cc1NC(=O)NCCO`: -7.623%.

On to `CC(C)Cc1nc(CS(C)(=O)=O)n(-c2ccccn2)n1`, for which the “Percent Effect” value is listed as -36.43%.

Turning to `O=C(NCCCSC1CCCCC1)C1NCCc2[nH]cnc21` (stereo not given), the “Percent Effect” value was -0.8236%. Turning to `O=C1CCCN1Cc1nnc2n1CCN(Cc1ccco1)C2`, the “Percent Effect” value came out at 88.52%. In the case of `Cc1cc(NC(=O)NCCc2ccccc2)n(C)n1` it was -5.779%.

As to `Cn1cnc(C(=O)N2CC3(CCN(S(=O)(=O)c4ccccc4)C3)C2)c1`, the “Percent Effect” value was -0.5352%.

Turning to `Cc1ccc(N(C)C2CCN(C(=O)c3ccsc3)CC2)nn1`, the “Percent Effect” value amounted to -0.5839%. On to `O=C(C1CC1)N1CCC2(COCc3cnc(NCc4ccco4)nc32)C1` (stereo not given), for which the “Percent Effect” value is listed as 107.6%.

As to `CCCn1cnnc1-c1nc2c([nH]1)CC(c1ccc(Cl)cc1)CNC2=O` (stereo not given), the “Percent Effect” value amounted to 14.47%. On to `Cn1cccc1C(=O)N1CCC2(CCCN(CC3CCC3)C2=O)C1` (stereo not given), for which the “Percent Effect” value was 0%.

Regarding `COC(=O)C(NC(=O)c1ccco1)c1cc(F)ccc1F` (stereo not given), the “Percent Effect” value is recorded as -3.431%. In the case of `COc1ccc(C(=O)N2C[C@@H](O)[C@H](NCCc3ncccc3C)C2)cc1` it was 97.07%; in that of `CCOC[C@@H]1CC[C@H]2[C@H](CCN2C(=O)c2cnccn2)O1`, 112.7%; in that of `O=S(=O)(CCCN1CCCC(Cn2cncn2)C1)c1ccccc1` (stereo not given), 92.49%. As to `CC1=Nc2c(c(O)nn2C(C)C)C(c2cccnc2)S1` (stereo not given), the “Percent Effect” value is 138.8%. In the case of `COc1cccc(Cn2cccc(C#N)c2=O)c1` it was -6.219%.

As to `COCC(=O)Nc1ccc2c(c1)C1(CCOCC1)CN2CCF.O=C(O)C(F)(F)F`, the “Percent Effect” value stood at 107%.

Regarding `CC(C)c1nc(CN2CCN(C(C)c3nc(C4CC4)no3)CC2)no1` (stereo not given), the “Percent Effect” value was 0.3475%. Next, `O=C(O)C(F)(F)F.O=C(O)C(F)(F)F.c1cc2c(cc1CN1CC[C@H]3[C@H]1CCN3CC1CC1)OCO2`: -18.3%.

Regarding `Cc1nn(C)c(N(C)C)c1CNCC(O)c1ccccc1` (stereo not given), the “Percent Effect” value was -19.87%.

As to `Fc1cnc(N2CC[C@@H](N3CCOCC3)[C@@H]2Cc2cccnc2)nc1.O=C(O)C(F)(F)F.O=C(O)C(F)(F)F`, the “Percent Effect” value is on record as -8.935%. In the case of `Cc1cc(C)n(CC2CCCCN2C(=O)c2sccc2C#N)n1` (stereo not given) it was -7.705%; in that of `CC(C)CNc1c(NCc2ccco2)c(=O)c1=O`, 131.9%; in that of `CCC(=O)N1CCCC1c1csc(Nc2cnccn2)n1` (stereo not given), 122%. Next, `O=C(N1CCOCC1)N1CC[C@@](O)(c2ccccc2)[C@H]2CCCC[C@@H]21`: 4.203%. In the case of `CC(C)OCc1nn(C)c2c1CCN(CC1CC1)C2.O=C(O)C(F)(F)F` it was 103.7%. Regarding `COc1ccc(C(=O)N2CCC(Oc3ccccc3C)(C(=O)O)CC2)o1`, the “Percent Effect” value stood at -4.68%.

Consider `CCc1noc(CN2CCN(c3nccs3)CC2)n1`, for which the “Percent Effect” value came out at 91.95%. In the case of `CC(C)n1ccnc1CN1CCCN(C(=O)c2cc(Cl)c[nH]2)CC1` it was 1.928%; in that of `CSc1nc2cc(C)n(CC(=O)Nc3nccs3)c2c(=O)n1CC(C)C`, -4.494%; in that of `CCC(CC)NC(=O)c1ncn2c1CN(CC)S(=O)(=O)c1ccccc1-2.O=C(O)C(F)(F)F`, 4.599%. Regarding `CC(C)c1cc(=O)[nH]c(-c2ccccc2CN2CCC(C)(C)C2)n1`, the “Percent Effect” value was 32.6%. Next, `Cn1cc(CN2CCC3(CC2)CN(C(=O)c2cnccn2)CCO3)cn1`: 101.7%. In the case of `O=S(=O)(Cc1ccc(F)cc1)NCc1ccco1` it was 9.126%; in that of `Cc1nnc(CN(C)CC(=O)N2CCCC(C)CC2)n1C` (stereo not given), -6.061%. In the case of `CS(=O)(=O)N1Cc2nccn2CC(CN2CCCC2)C1` (stereo not given), the “Percent Effect” value turned out to be -0.3251%.

As for `Cc1cc2cccc(C(=O)N3CC[C@](C)(O)[C@H](C)C3)c2o1`, the “Percent Effect” value is recorded as 15.88%.

On to `CC(C)C(=O)N1CCc2onc(C(=O)NCCN(C)C)c2C1.O=C(O)C(F)(F)F`, for which the “Percent Effect” value came out at 7.945%.

As for `CC(NCc1c(C(C)C)nn(C)c1N1CCOCC1)C(N)=O` (stereo not given), the “Percent Effect” value stood at 1.644%.

The record behind these values is ChEMBL document CHEMBL3988442, “University of Dundee, Small-Polar-MMV Screening Library” (2021).
